Inconclusive results are not listed. Activity calls are given as the source filed them. The call rests on the fitted dose curve.
What follows are compounds tested against Nucleoprotein (Lymphocytic choriomeningitis virus (strain Armstrong)) (UniProt P09992) (assay: qHTS for Inhibitors of the Functional Ribonucleoprotein Complex (vRNP) of Lymphocytic Choriomeningitis Arenaviruses (LCMV): LCMV Primary Screen - GLuc reporter signal (AID 1347086; further: nearly all actives have a fitted effect of over 70% in size)). Details: LCMV minigenome vRNP cell assay, Gaussia luciferase reporter; series mostly up to 57.5 µM; activity change, negative = inhibition: at the top concentration.
On the % scale 0 is the no-effect control and ±100 the full control effect.

Chain of Nucleoprotein (Lymphocytic choriomeningitis virus (strain Armstrong)) (P09992 whole entry, looked up): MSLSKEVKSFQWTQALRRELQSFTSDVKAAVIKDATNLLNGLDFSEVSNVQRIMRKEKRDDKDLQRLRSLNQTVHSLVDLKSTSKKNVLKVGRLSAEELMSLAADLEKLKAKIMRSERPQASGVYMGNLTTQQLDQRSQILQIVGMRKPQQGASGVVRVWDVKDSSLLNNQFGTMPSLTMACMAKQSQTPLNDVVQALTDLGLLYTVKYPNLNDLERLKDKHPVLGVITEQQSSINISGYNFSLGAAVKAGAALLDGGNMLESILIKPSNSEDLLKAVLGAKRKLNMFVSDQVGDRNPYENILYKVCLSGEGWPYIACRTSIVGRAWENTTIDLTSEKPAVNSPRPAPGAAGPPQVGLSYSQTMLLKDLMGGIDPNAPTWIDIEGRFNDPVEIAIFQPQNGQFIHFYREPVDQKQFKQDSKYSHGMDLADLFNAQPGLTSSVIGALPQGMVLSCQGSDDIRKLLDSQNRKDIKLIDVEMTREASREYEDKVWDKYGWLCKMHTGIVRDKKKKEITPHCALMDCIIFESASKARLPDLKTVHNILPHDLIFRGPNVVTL

Structure (SMILES) | activity change, negative = inhibition
COc1cc(/C=C/c2ccccc2)cc(OC)c1 | 3.68% (inactive)
CC/C=C\CCCCO | 0.376% [at 115 µM] (inactive)
COc1ccc([C@@H]2CC(=O)c3c(O)cc(O[C@@H]4OC(CO[C@@H]5OC(C)[C@H](O)[C@@H](O)[C@H]5O)[C@@H](O)[C@H](O)[C@H]4O)cc3O2)cc1O (stereo not given in full) | 8.52% (inactive)
CC12CCC(=O)C=C1CCC1C2CCC2(C)C(C(=O)CO)CC(O)C12 (stereo not given) | 6.63% (inactive)
COc1ccc(C(=O)OC2CC3CCC(C2)[N+]3(C)[O-])cc1OC (stereo not given) | 18.2% (inactive)
C/C=C1/C[C@@H](C)[C@@](C)(O)C(=O)OCC2=CCN3CC[C@@H](OC1=O)[C@@H]23 | 41.7% (inactive)
COc1ccc([C@@H]2CC(=O)c3c(O)cc(O[C@@H]4O[C@H](CO)[C@@H](O)[C@H](O)[C@H]4O[C@@H]4O[C@@H](C)[C@H](O)[C@@H](O)[C@H]4O)cc3O2)cc1 | 1.85% [at 24.7 µM] (inactive)
CO[C@H]1/C=C\O[C@@]2(C)Oc3c(C)c(O)c4c(O)c(c5c(nc6cc(C)ccn65)c4c3C2=O)NC(=O)C(C)=CC=C[C@H](C)[C@H](O)[C@@H](C)[C@@H](O)[C@@H](C)[C@H](OC(C)=O)[C@H]1C | 29.5% (inactive)
C=C1C(=O)O[C@H]2C[C@]3(C)C([C@@H](OC(=O)/C(C)=C/C)[C@H]12)[C@](C)(O)CC[C@H]3O (stereo not given in full) | -30.9% (inactive)
CN(CC=CC#CC(C)(C)C)Cc1cccc2ccccc12 | 8.96% (inactive)
CC(=O)OC1c2c(ccc3ccc(=O)oc23)OC(C)(C)C1OC(=O)CC(C)C (stereo not given) | -15.1% (inactive)
C/C1=C\[C@@H](O)C(C(C)C)C(OC(=O)c2ccc(O)cc2)C/C(C)=C/CC1 (stereo not given in full) | 13.6% (inactive)
COc1ccc2c(c1)OC[C@H]1c3cc4c(cc3O[C@@H]21)OCO4 | 4.43% (inactive)
CC1C(=O)OC2CCN3CC=C(COC(=O)C(C)(O)C1(C)O)C23 (stereo not given) | 68.7% (inactive)
CCOC(=O)c1cc(=O)[nH]c2ccccc12 | -0.679% (inactive)
CC1(C)C[C@H]2C3=CCC4[C@@]5(C)CC[C@H](O)C(C)(C)C5CC[C@@]4(C)[C@]3(C)[C@@H](O)[C@@H](O)[C@@]2(CO)[C@@H](O)[C@@H]1O (stereo not given in full) | 12.6% (inactive)
C[C@]12C=CC(=O)C=C1CC[C@@H]1[C@@H]2[C@@H](O)C[C@@]2(C)[C@@H]1CC[C@]2(O)C(=O)CO | 61.6% (inactive)
COc1cc2c(cc1OC)-c1cc3ccc4c(c3c[n+]1CC2)OCO4 | -18.6% (inactive)
N[C@H](C(=O)O)c1ccc(O)c(C(=O)O)c1 | 5.08% (inactive)
CC[C@H](C)C(=O)N[C@H]1CCCN1C(=O)/C=C/c1ccccc1 | 0.743% (inactive)

Structure (SMILES) | activity change, negative = inhibition
CCCCCCCCCCOC(C)=O | 14.1% [at 115 µM] (inactive)
C=C1C(=O)OC2C=C(C)CCC=C(C)CCC12 (stereo not given) | 1.41% (inactive)
CC(=O)O[C@H]1C[C@@]2(O)[C@@H](OC(=O)c3ccccc3)C3[C@@](C)([C@@H](O)C[C@H]4OC[C@@]34OC(C)=O)[C@@H](O)[C@H](OC(C)=O)C(=C1C)C2(C)C (stereo not given in full) | 6.13% (inactive)
CC(C)C(=O)OCCc1ccccc1 | 2.32% [at 115 µM] (inactive)
Cc1ccc(C(C)(C)O)cc1 | 1.58% [at 115 µM] (inactive)
O=C(/C=C/c1ccccc1)NCCc1cnc[nH]1 | 12.4% (inactive)
C=CCCC[C@@H]1OC(=O)CNC(=O)C([C@@H](C)CC)NC(=O)[C@@H]2CCCN2C(=O)C([C@@H](C)CC)OC(=O)[C@H](Cc2ccccc2)N(C)C(=O)[C@H](C(C)C)NC(=O)C1(C)C (stereo not given in full) | -11.3% (inactive)
NC(=O)Nc1ccc(Cl)c(Cl)c1 | 32.7% [at 115 µM] (inactive)
COc1cc2oc(=O)c3c4c(cc5ccc(c1CCN(C)C)c2c53)OCO4 | 0.707% (inactive)
C=C(C)C(O)CC/C(C)=C/Cc1c(O)ccc(C(=O)/C=C/c2ccc(O)cc2)c1O (stereo not given) | 4.48% (inactive)
COCCOCCOCCOCCOC | 10% [at 115 µM] (inactive)
N[C@@H](CCCCNC(=O)CCCC[C@@H]1SC[C@H]2NC(=O)N[C@H]12)C(=O)O | 39.4% (inactive)
c1ccc2c3c([nH]c2c1)C1(CCCCC1)NCC3 | 10.8% (inactive)
CC(=O)[C@@]1(O)CCC2C3CC[C@H]4C[C@@H](O)CC[C@]4(C)C3CC[C@@]21C (stereo not given in full) | 4.05% (inactive)
CC(C)N(CCCNC(=O)Nc1ccc(C(C)(C)C)cc1)C[C@H]1O[C@@H](n2cc(Br)c3c(N)ncnc32)[C@H](O)[C@H]1O | -4.38% (inactive)
CN1CC(=O)N2C(Cc3c([nH]c4ccccc34)[C@H]2c2ccc3c(c2)OCO3)C1=O (stereo not given in full) | -1.44% (inactive)
C/C=C1\NC(=O)[C@H](C)NC(=O)[C@@H](NC(=O)[C@H](Cc2ccc(O)cc2)NC(=O)[C@@H](NC(=O)/C(C)=C/C)C(C)C)[C@@H](C)OC(=O)[C@H](CC(C)C)NC(=O)[C@@H](CCC(=O)O)NC1=O | -3.75% (inactive)
COc1ccc(-c2coc3cc(O[C@@H]4O[C@H](CO)[C@@H](O)[C@H](O)[C@H]4O)c(OC)cc3c2=O)cc1 | 1.21% (inactive)
C#CCCC[C@@H]1OC(=O)CNC(=O)C([C@@H](C)CC)NC(=O)[C@@H]2CCCN2C(=O)C([C@@H](C)CC)OC(=O)[C@H](Cc2ccccc2)N(C)C(=O)[C@H](C(C)C)NC(=O)C1(C)C (stereo not given in full) | 4.62% (inactive)
Cc1cc(=O)c2c(O)c(O)ccc2o1 | 0.853% (inactive)
